The list is not random: actives were taken first. Their share in the collection is about 3.7%.
Autofluor counter: flagged as autofluorescent in microsphere protease counterscreen; compound autofluorescence counterscreen, microsphere flow cytometry; hits give high values; fluorescence intensity (concentration not given with the values); 360,000 compounds, 3.1% hits; AID 624483; in the data active means fluorescence intensity above about 16000; inconclusive means no clear call, values can overlap the other calls
BoNT-A LC inh2: BoNT A light chain protease inhibition; AID 588499; 360,000 compounds, 0.17% hits; multiplex microsphere protease substrate cleavage, flow cytometry; inhibition, % at 10 µM; further: plate controls were buffer without enzyme for full effect and enzyme alone for no effect
Anthrax LF inh2: blocks Bacillus anthracis lethal factor protease | multiplex microsphere protease cleavage assay, LF | inhibition, % at 10 µM | 360,000 compounds, 0.12% hits | AID 588501; further: plate controls were buffer without enzyme for full effect and enzyme alone for no effect
BoNT F protease: inhibitors of Botulinum neurotoxin F light chain protease; Multiplex microsphere protease cleavage assay, flow cytometry; inhibition, % at 10 µM; 360,000 compounds, 0.22% hits; AID 588497; in the data active means inhibition above about 35%, passing the limit was not always enough; inconclusive means no clear call, values can overlap the other calls; further: plate controls were buffer without enzyme for full effect and enzyme alone for no effect
Vc quorum ag: quorum light induction in luxS cqsA deficient V. cholerae; V. cholerae BH1578 lux reporter, luminescence, 6 h; 350,000 compounds, 0.16% hits; activation, % at 18.7 µM; AID 588436; in the data active means activation mostly above about 9.7%, no sharp cut-off; inconclusive means no clear call, values can overlap the other calls; inactive means mostly below about 3.7%
BJeLR lethal: BJeLR cell viability loss. BJeLR (HRASV12) viability, CellTiter-Glo ATP luminescence, 48 h. inhibition, % (no concentration beside the values). 300,000 compounds, 0.17% hits; in the data active means inhibition above about 50%; inconclusive means no clear call, values can overlap the other calls
Numbers without * were called inactive; i = inactive; ? = inconclusive; . = no result given. Unless noted, no stated cut-off is given here; in the data, active means inhibition above about 30%; inconclusive means no clear call, values can overlap the other calls; inactive means below that.

SMILES	Autofluor counter	BoNT-A LC inh2	Anthrax LF inh2	BoNT F protease	Vc quorum ag	BJeLR lethal
COc1cccc(OC)c1-c1nn2c(-c3ccccc3Cl)nnc2s1	21844*	0	0	2	0	1
CC(O)(c1ccc(F)c(F)c1)c1nc(-c2cc3ccccc3o2)cs1 (stereo not drawn)	2907	0	-3	2	-1	.
COc1ccc(NC(=O)C2(C)CCN2CC2CCCCC2)cc1OC (stereo not drawn)	2953	0	-7	-3	-1	.
COc1cccc(NC(=O)CN2CCC(C)CC2)c1	22557*	?	0	0	-2	1
O=C(O)CCCC(=O)Nc1cccc(-c2nc3ccccc3[nH]2)c1	16669*	0	3	-3	-3	0
O=C(NCc1cccs1)c1ccccc1C(=O)NCc1cccs1	23472*	?	1	-5	i	0
Cc1cccc(NC(=O)NCC(F)(F)F)n1	19660*	?	-9	2	i	3
O=C(CCCCCn1c(SCC(=O)c2ccccc2)nc2ccccc2c1=O)NCc1ccco1	16253*	0	-3	-1	-2	-2
Cc1ccc(C(=O)NCCN2CCCC2)cc1	3009	0	-2	-11	0	-4
Cc1ccc(Cl)cc1N1CCN(CC(=O)Nc2ccc3[nH]c(=O)[nH]c3c2)CC1	19567*	1	-3	0	0	11
C=CCn1c(Cc2csc(N)n2)nnc1SCC(=O)Nc1ccc(C(=O)OCC)cc1	7701	-1	1	-11	0	-12
COc1ccccc1S(=O)(=O)Cc1ccc(C(=O)N2CCN(c3ccccc3)CC2)o1	21717*	0	0	0	0	-3
Cc1cccc(CN2CCC(n3nccc3NC(=O)CCCc3ccccc3)CC2)c1	3551	0	-4	-4	-3	.
CCCCc1nc2ccccc2c(=O)n1-c1ccccc1O	2493	0	0	11	i	-3
CN(C)c1nc2c(c(=O)n(C)c(=O)n2C)n1Cc1ccccc1	22117*	0	1	-2	i	-6
CC1=C(C(=O)Nc2ccccc2)C(c2ccco2)NC(=O)N1 (stereo not drawn)	9478	1	-4	5	i	-3
C/C(=N\OCC(=O)N/N=C/c1ccccc1O)c1cccs1	6260	1	-6	-6	33*	-11
COc1ccc(-c2ccc3[nH]c4c(c3c2)CCN2C(=O)[C@@H]([C@H](C)O)[C@@H](N(C)C(=O)Nc3ccc(F)cc3)C[C@@H]42)cc1	2829	0	-10	-6	-2	.
CCOc1ccccc1Nc1nnc(C)c(=O)[nH]1	7155	-2	1	-6	i	8
COc1ccccc1Cc1noc(C(C)(C)NC(=O)c2ccccc2)n1	17677*	-4	-2	-5	0	5
Cc1ccc(-n2nc(C)c3c2OC(N)=C(C#N)C3c2ccc(F)cc2)cc1 (stereo not drawn)	22457*	0	1	-1	0	-7
Cc1nc(-c2c(C(F)(F)F)noc2-c2ccc(O)cc2O)cs1	17928*	?	-2	-9	0	2
Cc1cc(C)cc(Oc2nn[nH]n2)c1	24301*	-1	1	-4	0	-9
O=C(CSc1ncn[nH]1)NCCOc1ccccc1	3302	0	1	-1	-3	7
COc1ccccc1NC(=S)NCc1ccc2c(c1)cc(C)n2C	2036	33*	-75	-120	i	-8
SMILES	Autofluor counter	BoNT-A LC inh2	Anthrax LF inh2	BoNT F protease	Vc quorum ag	BJeLR lethal
O=[N+]([O-])c1nn(-c2cccc(Cl)c2)n(O)c1=NCc1cccnc1	2385	3	1	35*	0	7
COc1ccc(-c2cc(C(=O)NCC3CCCCC3)[nH]n2)c(C)c1	3452	0	2	-4	i	.
COc1ccc(NC(=O)C2Cc3c(-c4ccccc4)ccnc3O2)cc1OC (stereo not drawn)	3842	0	2	-1	0	.
CCCNC(=O)C1(C)CCN(C(=O)Cc2ccc3ccccc3c2)C1 (stereo not drawn)	3851	0	-2	12	0	.
Cc1ccc(Nc2nc(C)c(CCC(C)C)c(=O)[nH]2)cc1	3586	1	-2	-5	-1	11
COc1ccc(-c2oc3c(c2C#CC(C)(C)O)C(OC)CCC3)cc1 (stereo not drawn)	5769	0	5	2	.	.
Cc1ccccc1NC(=O)Cn1nc(-c2ccccc2)nc1-c1ccccc1	16150*	1	0	1	i	7
COc1cc(C(=O)NCCC(=O)NCCCN2CCCCC2)cc(OC)c1OC	25617*	-7	-6	-6	-1	9
COc1ccc2[nH]c(=O)c(C(c3nnnn3C3CCCC3)N(C)C3CCCCC3)cc2c1 (stereo not drawn)	24246*	?	-3	-4	0	-3
COc1ccc(Cc2nnc(NC(=O)c3ccc(OC(C)=O)cc3)s2)cc1OC	3108	4	2	35*	0	3
Cc1cccc(C(O)c2ncc(-c3ccccc3)[nH]2)c1C (stereo not drawn)	2869	0	-4	-1	i	.
CCOc1cc(OCC)cc(C(=O)N2CCC[C@@H]2C(=O)N2CCC[C@@H]2C(=O)NCc2ccccc2Cl)c1	5516	0	-9	1	.	.
COC(=O)C1=CN(C)C=C(C(=O)OC)C1c1ccc(O)c(OC)c1	23196*	?	-6	-6	1	-5
Cc1cccc(Nc2nc(-c3c(C)nc4ccccn34)cs2)c1	10666	0	-2	-8	-1	15
CCOC(=O)c1c(-c2ccccc2)csc1NC(=O)c1cc(S(=O)(=O)N2CCOCC2)ccc1C	2263	1	-2	-2	0	0
O=C(Nc1ccc(Cn2cccn2)cc1)c1ccc(COc2ccc(Br)cc2)cc1	4139	1	-2	4	0	12
Cc1nc(NC(=O)C(C)(C)C)sc1-c1csc(N)n1	3449	1	-4	-7	0	.
Cc1ccc(-c2nc3ccc(C)cn3c2CC2CCCCC2)cc1	6336	1	3	17	.	.
COc1cccc(C(=O)c2ccccc2NC(C)=O)c1	3721	0	2	4	i	.
NNc1nc(-c2ccccc2)cc(-c2ccccc2)n1	4175	-1	-4	-7	0	5
CSc1ccc(S(=O)(=O)NCc2ccc(C)cc2)cc1	23510*	-1	0	-1	0	-1
COc1cc(-n2cnnn2)ccc1S(=O)(=O)N1CCOCC1	22844*	?	1	-2	-4	-2
COc1ccc(-c2nc(SCC(=O)Nc3cc(C)on3)n[nH]2)cc1	2819	0	-3	-12	0	-1
